From PubChem
L3MBTL1 block: qHTS Assay for the Inhibitors of L3MBTL1; AlphaScreen L3MBTL1–H3K9me1 peptide binding; Potency, µM (top dose mostly 57.1 µM), without a hit: top-dose activity, negative = inhibition, most hits filed as inhibitors; 230,000 compounds, 0.66% hits; AID 485360, 2010; further: on the % scale 0 is the no-effect control and ±100 the full control effect; nearly all actives have a fitted effect of over 60% in size
Target sequence (Q9Y468 whole entry, looked up): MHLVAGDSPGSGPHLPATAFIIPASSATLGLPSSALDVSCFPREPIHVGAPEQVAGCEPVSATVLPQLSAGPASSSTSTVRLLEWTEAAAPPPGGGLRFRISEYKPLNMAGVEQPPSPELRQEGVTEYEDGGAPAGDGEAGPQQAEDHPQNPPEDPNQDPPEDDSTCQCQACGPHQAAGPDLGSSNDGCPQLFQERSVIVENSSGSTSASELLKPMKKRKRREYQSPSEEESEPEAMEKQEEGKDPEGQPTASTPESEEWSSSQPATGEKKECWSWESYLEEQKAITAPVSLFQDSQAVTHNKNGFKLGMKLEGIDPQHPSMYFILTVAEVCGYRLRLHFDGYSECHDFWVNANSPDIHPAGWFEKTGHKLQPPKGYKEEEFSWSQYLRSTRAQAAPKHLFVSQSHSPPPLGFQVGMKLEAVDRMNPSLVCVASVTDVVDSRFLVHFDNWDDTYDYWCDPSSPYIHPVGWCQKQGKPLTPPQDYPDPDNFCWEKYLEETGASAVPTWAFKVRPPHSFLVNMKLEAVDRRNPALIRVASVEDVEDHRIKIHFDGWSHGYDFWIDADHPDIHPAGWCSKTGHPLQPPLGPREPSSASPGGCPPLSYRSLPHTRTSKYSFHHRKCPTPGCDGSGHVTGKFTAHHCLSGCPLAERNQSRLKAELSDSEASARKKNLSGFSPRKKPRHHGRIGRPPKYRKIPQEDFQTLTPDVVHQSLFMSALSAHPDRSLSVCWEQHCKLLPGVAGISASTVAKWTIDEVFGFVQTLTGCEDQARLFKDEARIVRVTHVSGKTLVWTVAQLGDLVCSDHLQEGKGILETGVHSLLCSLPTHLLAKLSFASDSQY
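AlphaScreen assay: L3MBTL1 (50 nM final) was preincubated 30 min at room temperature with biotinylated H3(1-15)K9me1 peptide (75 nM final), then 30 min with library compounds; streptavidin donor and nickel chelate acceptor beads (10 ug/mL final) added, 30 min dark.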
JMJD2A Tudor inh: qHTS Assay for Inhibitors of JMJD2A-Tudor Domain; Lysine-specific demethylase 4A (Homo sapiens), O75164; AlphaScreen JMJD2A-Tudor / H3K4me3 peptide binding; Potency, µM (doses to about 114 µM), inactives show at the top dose activity change, negative = inhibition, actives largely listed as inhibitors; 390,000 compounds, 4.4% hits; AID 504339, 2011; further: on the % scale 0 is the no-effect control and ±100 the full control effect; nearly all actives have a fitted effect of over 50% in size
Sfp PPTase inh: qHTS Assay for Inhibitors of Bacillus subtilis Sfp phosphopantetheinyl transferase (PPTase); Biochemical Sfp PPTase activity, qHTS; 4'-phosphopantetheinyl transferase ffp (Bacillus subtilis), Q9F4F7; 310,000 compounds, 3.5% hits; Potency, µM, for inactives: largest response in the series, negative = inhibition, hits mostly inhibitors;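 further: the enzyme is Sfp with the accession as filed and its product quenches rhodamine fluorescence; 0% = enzyme reaction without inhibitor and -100% = no enzyme wells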
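Buffer: 50 mM Hepes-Na pH 7.6, 10 mM MgCl2, 0.01% Nonidet P-40, 0.01% BSA. Enzyme 15 nM, pre-exposed to compound 15 min; substrates then added and fluorescence change tracked over 30 min.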
G9a block: qHTS Assay for Inhibitors of Histone Lysine Methyltransferase G9a; Histone-lysine N-methyltransferase EHMT2 (Homo sapiens), Q96KQ7; G9a H3K9 monomethylation, AlphaScreen, 2 h; Potency, µM (doses to about 102 µM), for inactives: at the highest dose activity, negative = inhibition, hits mostly inhibitors; 350,000 compounds, 8.8% hits; AID 504332, 2011; further: on the % scale 0 is the no-effect control and ±100 the full control effect; nearly all actives have a fitted effect of over 75% in size
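G9a (20 nM) preincubated 15 min RT with compounds, then 500 nM biotinylated H3K9 peptide and 20 uM SAM added; 2 h RT reaction. Monomethyl-H3K9 product detected by AlphaScreen with anti-H3K9me1 antibody, streptavidin donor and anti-rabbit IgG acceptor beads.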
HP1b binding inh: HTS for Inhibitors of HP1-beta Chromodomain Interactions with Methylated Histone Tails | AID 540317, 2011 | 390,000 compounds, 0.56% hits | Chromobox protein homolog 1 (Homo sapiens), P83916 | Potency, µM (top dose mostly 114 µM), without a hit: top-dose activity change, negative = inhibition, most hits filed as inhibitors | AlphaScreen HP1-beta / biotin-H3K9me3 peptide binding; further: nearly all actives have a fitted effect of over 70% in size
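AlphaScreen: HP1-beta (50 nM) preformed 30 min with biotin-H3(1-18)K9me3 peptide (50 nM) in PBS pH 7.4, 0.01% Tween-20. Compound added for 30 min at RT, then streptavidin donor/nickel chelate acceptor beads (10 ug/mL) for 30 min.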
BAZ2B inh: qHTS Assay for Inhibitors of BAZ2B; Bromodomain adjacent to zinc finger domain protein 2B (Homo sapiens), Q9UIF8; AlphaScreen BAZ2B-H3K14Ac peptide displacement; Potency, µM (titrated, usually from 114 µM), inactives show top-dose activity change, negative = inhibition, most hits filed as inhibitors; 360,000 compounds, 4.4% hits; AID 504333, 2011; further: on the % scale 0 is the no-effect control and ±100 the full control effect; nearly all actives have a fitted effect of over 60% in size
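AlphaScreen displacement: compounds (up to 110uM) incubated 30 min at room temperature with a preformed 50 nM BAZ2B/50 nM biotinylated H3K14Ac peptide complex in PBS pH 7.4 with Tween-20. Donor and acceptor beads at 10 ug/mL final added, 20 min light-protected before reading.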
* marks the source's active call; other numbers are inactive results; ? = inconclusive; · = no result given; [ ] = dose if it differs, or a comment. Shown are actives, neighbours in structure and some others; about 12% of the full set was active somewhere. The call rests on the fitted dose curve; in most records, active means well fitted curve in the direction sought with a large enough effect; inconclusive means small, poorly fitted or top-dose-only effect, or another doubt; inactive means no such curve, though single readings can be large; an effect the other way counts as inactive or inconclusive. Potency means the concentration at half of the fitted maximal effect.

SMILES	L3MBTL1 block	JMJD2A Tudor inh	Sfp PPTase inh	G9a block	HP1b binding inh	BAZ2B inh
CCOC(=O)N1CCN(C(=O)CCCn2c(=O)[nH]c3ccccc3c2=O)CC1	4%	-9%	20%	21%[59 µM]	27%	-1%
Cc1cc(O)c(C(C)C)cc1N=Cc1ccc(N(C)C)cc1	·	50µM*	·	·	45µM*	·
COc1ccc(CCN(C)C(=O)CNC(=O)c2ccc3c(c2)OCO3)cc1OC	·	-5%	-7%	5%	27%	-38%
CC[n+]1c(/C=C2\Sc3ccccc3N2C)ccc2cccc(C)c21	-8%	-23%[57.1 µM]	?	25µM*	?	45µM*
COc1ccc2c(c1)c(CCNNC(=O)C(C)(C)C)c(C)n2C(=O)c1ccc(Cl)cc1	·	?	·	·	31%	·
Cc1cccc(C)c1-c1ccc(CN2C(CC(C)C)C(=O)N(Cc3cn(CC4CCCCC4)nn3)CCS2(=O)=O)cc1 (stereo not drawn)	·	-26%	·	·	8%	·
Cc1cccc(NC(=S)NCCc2ccccc2)n1	-4%[11.4 µM]	-15%	56µM*	-117%	17%	-38%
CCN(CC)S(=O)(=O)c1cc([N+](=O)[O-])ccc1NNC(=O)Nc1ccc(F)cc1	·	?	45µM*	?	-3%	-37%
CCOC(=O)c1cc2c(=O)n3ccccc3nc2n(Cc2ccco2)c1=NC(=O)c1cccc(Br)c1	·	-6%	·	?	28%	50µM*
O=C(O)c1ccccc1NC(=O)c1cc2ccccc2oc1=O	2%	0%	?	50µM*	35%	-17%
O=C1CCc2c(ccc3ccccc23)O1	·	·	20%	31%[59 µM]	·	·
COc1ccc(/C=N/N2CCN(C)CC2)cc1O	-6%	-14%	?	32µM*	-6%	15%
CCC(=O)c1ccc(OCCn2cnc3ccccc32)cc1	1%	79µM*	0%	11%[12.7 µM]	5%	-26%
COc1ccc(/C=C/c2cc(OC)c(OC)cc2CC[N+](C)(C)C)cc1	·	·	-15%	·	·	·
Cn1cc(CN2CC3C[C@@H]4CC2C[C@H](C3)C4)c(-c2ccc3c(c2)OCCO3)n1	-5%	-12%	-18%	50µM*	25%	?
CC1=C(C(=O)OCc2ccc(C)cc2)C(c2ccccc2F)CC(=O)N1 (stereo not drawn)	·	-17%	·	-31%[59 µM]	12%	2%
COc1cccc(OC)c1OCCNC(C)(C)C	4%	8.9µM*	-12%	·	-11%	50µM*
NC(=O)c1cc([N+](=O)[O-])c(Cl)cc1NCc1ccncc1	2%	-25%	·	22%[2.33 µM]	23%	0%
Cc1cccc(CC(Cc2nc3ccccc3[nH]2)c2nc3ccccc3[nH]2)c1 (stereo not drawn)	-4%	-32%	40µM*	?	10%	-6%
O=C(/C=C/c1ccc(O)c(O)c1)O[C@@H]1C[C@@](O)(C(=O)O)C[C@H](O)[C@@H]1O	·	·	50µM*	·	·	·
COc1ccc(C(C)=O)c(OC(=O)c2ccco2)c1	-3%	4%	-28%	45µM*	33%	?
CNC(=O)N(O)C1N(C)C(=O)N(CC(=O)OC)C1(C)C (stereo not drawn)	3%	16µM*	2%	-38%[59 µM]	13%	9%
Cc1cccc(C)c1OCc1nnc(NC(=O)CSc2ccc(Cl)cc2)s1	2%	-9%	1%	16%[59 µM]	32%	4%
CCOc1ccccc1-c1nc(SCC(=O)c2ccc(OC)c(Br)c2)n[nH]1	·	-7%	·	-33%[59 µM]	43%	2%
O=C(CC1Nc2ccccc2NC1=O)NCCCN1CCCCCC1 (stereo not drawn)	0%	32µM*	2%	-15%[59 µM]	14%	-29%
SMILES	L3MBTL1 block	JMJD2A Tudor inh	Sfp PPTase inh	G9a block	HP1b binding inh	BAZ2B inh
Cc1c(C(=O)NCCc2ccc(Cl)cc2)sc2nc3n(c(=O)c12)CCC3	·	-12%	15%	·	20%	-2%
CCOC(=O)/C(=C/C=C1\Sc2cc(C)c(C)cc2N1CC)C(C)=O	-5%	-21%	16µM*	-20%	16%	40µM*
CCC(C)n1ncn(-c2ccc(N3CCN(c4ccc(O)cc4)CC3)cc2)c1=O (stereo not drawn)	-1%	89µM*	-26%	7.9µM*	?	-32%
CN(CC(=O)Nc1ccc(Cl)c(Cl)c1)C(=O)CN1C(=O)NC2(CCCC2)C1=O	3%	-21%	·	?	5%	9%
CCOC(=O)[C@@H]1[C@H]2COc3cc(OC)ccc3[C@@H]2N2C(=O)N(c3ccccc3)C(=O)[C@@]12C	2%	-18%	·	·	20%	·
Cc1noc(C)c1-c1ccc2ncnc(NCc3cccc(F)c3)c2c1	·	-26%	-27%	·	·	·
CCN1CCN(c2nc3c(C)cccn3c(=O)c2/C=C(\C#N)S(=O)(=O)c2ccc(Cl)cc2)CC1	-4%	?	-17%	32µM*	?	?
CC(=NNC(=S)N1CC2CCC(CC2)C1)c1cnccn1	·	11µM*	·	·	?	·
O=C(C[n+]1ccccc1)N/N=C/c1cc(Br)ccc1F	-22%	?	·	-3%[12.7 µM]	28%	71µM*
COc1cccc(OC)c1OCCN1CCN(C(c2ccccc2)c2ccccc2)CC1	·	-33%	-13%	15%[2.33 µM]	0%	?
O=C(Cn1c(C(F)(F)F)nc2ccccc21)Oc1cccc(C(F)(F)F)c1	13%	20%	79µM*	-1%[59 µM]	93%	2%
COc1cc(F)c(S(=O)(=O)N2CCCN(S(=O)(=O)c3ccc(NC(C)=O)cc3)CC2)c(F)c1	·	-27%	·	·	·	·
CC[C@@H](c1ccccc1)n1c(=O)n2n(c1=O)[C@H]1[C@H](O)[C@H]3O[C@H]3C(=O)[C@H]1CC2	·	·	9%	·	·	·
CCOc1ccc(N(CC(=O)O)S(=O)(=O)c2cccnc2)cc1	·	-16%	15%	79µM*	46%	5%
